This is an account of results in PubChem BioAssay (Tox21).

Inconclusive results are not listed. Activity calls are given as the source filed them. Unless noted, calls follow the shape of the dose curve; as a rule, active = well fitted curve in the direction sought with a large enough effect in the repeat runs; inconclusive = weak or mixed curves; inactive = no such curve, though single readings can be large; an effect the other way counts as inactive or inconclusive.

Assay [1] in a line: qHTS assay to identify small molecule antagonists of the glucocorticoid receptor (GR) signaling pathway - cell viability counter screen (AID 720693). Also: nearly all actives have a fitted effect of over 55% in size.
Assay [2] in a line: qHTS assay for identifying genotoxic compounds that show differential cytotoxicity against isogenic chicken DT40 cell lines with known DNA damage response pathways - wild type cell line (AID 743012). Also: nearly all actives have a fitted effect of over 60% in size. Also: potency is read from the fitted curve at half-maximal effect. In short, it runs like this:
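Viability of DNA repair-proficient chicken DT40 cells was assessed by CellTiter-Glo luminescence following 40 h compound exposure at 37 C/5% CO2.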
A general note: qHTS replaces the single test concentration by a dilution series.

The nature of assay [3]: qHTS assay for identifying genotoxic compounds that show differential cytotoxicity against isogenic chicken DT40 cell lines with known DNA damage response pathways - Rev3 mutant cell line (AID 743014). Also: nearly all actives have a fitted effect of over 55% in size. Also: potency is read from the fitted curve at half-maximal effect.
The nature of assay [4]: qHTS assay for identifying genotoxic compounds that show differential cytotoxicity against isogenic chicken DT40 cell lines with known DNA damage response pathways - Rad54/Ku70 mutant cell line (AID 743015). Also: nearly all actives have a fitted effect of over 60% in size. Also: potency is read from the fitted curve at half-maximal effect.
Assay [5] is described as follows: qHTS assay to identify small molecule antagonists of the androgen receptor (AR) signaling pathway - cell viability counter screen (AID 743033; also: nearly all actives have a fitted effect of over 45% in size).
Assay [6] is described as follows: qHTS assay to identify small molecule antagonists of the androgen receptor (AR) signaling pathway using the MDA cell line - cell viability counter screen (AID 743041; also: nearly all actives have a fitted effect of over 45% in size; also: potency is read from the fitted curve at half-maximal effect). The procedure, abridged:
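In this qHTS counter assay, fluorescence intensity after CellTiter-Fluor addition indicated viability of MDA-kb2 AR-luc cells given compounds and R1881 for 16 h at 37C.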

Assay [7] has as its target Androgen receptor (Homo sapiens) (UniProt P10275). Description: qHTS assay to identify small molecule antagonists of the androgen receptor (AR) signaling pathway (AID 743035; active = well fitted inhibition curve with a large enough effect in the signal ratio in the repeat runs, not every such curve was filed as active; the % refers to the signal ratio; also: potency is read from the fitted curve at half-maximal effect). In short, it runs like this:
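Reporter HEK293 cells were exposed to compounds and R1881 overnight (16 h, 37C); beta-lactamase activity was then quantified by FRET fluorescence.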

For assay [8] the target is unchanged. Kind of assay: qHTS assay to identify small molecule agonists of the androgen receptor (AR) signaling pathway (AID 743036; active = well fitted activation curve with a large enough effect in the signal ratio in the repeat runs, with a control signal flat, not every such curve was filed as active; the % refers to the signal ratio). The procedure, abridged:
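Following a 4 h settling period, AR-UAS-bla HEK293 cells were dosed with compounds for 16 h at 37C. A 2 h room-temperature incubation with LiveBLAzer B/G FRET substrate preceded the fluorescence measurement.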

The target is the same in assay [9]. Kind of assay: qHTS assay to identify small molecule agonists of the androgen receptor (AR) signaling pathway using the MDA cell line (AID 743040; also: nearly all actives have a fitted effect of over 20% in size). The procedure, abridged:
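Cell-based luciferase reporter: MDA-kb2, MMTV promoter (AR + GR response elements). 16 h compound exposure at 37C; ONE-Glo, 30 min RT, luminescence.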

Assay [10] shares this target. Kind of assay: qHTS assay to identify small molecule antagonists of the androgen receptor (AR) signaling pathway using the MDA cell line (AID 743042; also: nearly all actives have a fitted effect of over 55% in size; also: potency is read from the fitted curve at half-maximal effect). In short, it runs like this: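 MDA-kb2 cells (human breast carcinoma, stably carrying an MMTV-luciferase reporter responsive to AR and GR) were plated at 3,000 cells/well and preincubated 5 hr at 37C, then given compound plus R1881 agonist for 16 h. ONE-Glo luminescence was read.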

Androgen receptor (Homo sapiens), sequence (P10275 whole entry, looked up): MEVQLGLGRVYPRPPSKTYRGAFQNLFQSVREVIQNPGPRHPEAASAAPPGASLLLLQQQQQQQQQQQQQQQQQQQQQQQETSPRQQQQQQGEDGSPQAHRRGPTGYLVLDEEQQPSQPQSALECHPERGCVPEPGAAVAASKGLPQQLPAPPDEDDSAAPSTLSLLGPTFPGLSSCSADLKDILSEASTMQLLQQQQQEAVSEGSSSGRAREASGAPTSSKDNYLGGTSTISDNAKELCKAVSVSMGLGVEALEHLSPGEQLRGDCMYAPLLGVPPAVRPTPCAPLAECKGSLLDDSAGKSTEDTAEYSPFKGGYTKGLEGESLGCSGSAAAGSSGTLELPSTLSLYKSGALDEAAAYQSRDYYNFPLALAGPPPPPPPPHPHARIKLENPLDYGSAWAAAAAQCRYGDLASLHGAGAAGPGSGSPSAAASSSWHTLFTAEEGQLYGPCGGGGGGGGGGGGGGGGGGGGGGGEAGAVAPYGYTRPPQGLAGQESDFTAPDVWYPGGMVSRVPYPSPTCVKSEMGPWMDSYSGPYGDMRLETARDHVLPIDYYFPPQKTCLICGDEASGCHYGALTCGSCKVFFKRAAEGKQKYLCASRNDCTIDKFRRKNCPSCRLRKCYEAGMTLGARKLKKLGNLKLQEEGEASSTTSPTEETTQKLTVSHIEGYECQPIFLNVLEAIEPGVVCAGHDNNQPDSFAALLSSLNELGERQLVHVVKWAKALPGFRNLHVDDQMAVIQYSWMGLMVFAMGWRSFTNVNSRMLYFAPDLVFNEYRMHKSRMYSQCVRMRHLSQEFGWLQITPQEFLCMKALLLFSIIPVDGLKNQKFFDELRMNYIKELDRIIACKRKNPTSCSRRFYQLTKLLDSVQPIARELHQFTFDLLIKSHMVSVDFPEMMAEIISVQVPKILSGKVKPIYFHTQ

As to `COc1cc(CCN)cc(OC)c1OC`, the Potency result in assay [1], in assay [2], in assay [3], in [4], in assay [5] and in assay [6] was “inactive” throughout.

As for `CCOC(=O)C(Cl)Cc1cc(-n2nc(C)n(C(F)F)c2=O)c(F)cc1Cl` (configuration not stated), the Potency entry in assay [1], in assay [5] and in assay [6] was “inactive” in each case. Further, the Potency was 54.5 µM (active) in assay [2], 61.1 µM (active) in [3] and 54.5 µM (active) in assay [4].

On to `NC(=O)CS(=O)C(c1ccccc1)c1ccccc1` (configuration not stated), for which the Potency result in assay [1], in assay [2], in assay [3], in assay [4], in assay [5] and in assay [6] was “inactive” in each case.

With `CC(O)CCl` (configuration not stated), the Potency entry in assay [1], in assay [2], in assay [3], in assay [4], in assay [5] and in assay [6] was “inactive” throughout.

Consider `CN=CNc1ccc(C)cc1C`, for which the Potency entry in assay [1], in assay [2], in assay [3], in assay [4], in assay [5] and in assay [6] was “inactive” throughout.

Regarding `CC(C)(C)NC[C@H](O)c1ccc(O)cc1Cl`, the Potency result in assay [1], in assay [2], in assay [3], in assay [4], in assay [5] and in [6] was “inactive” each time.

`CC(=O)CN(CC(C)=O)N=O`: the Potency result in assay [1], in [2], in assay [3], in assay [4], in [5] and in assay [6] was “inactive” each time.

For `CCCC[N+](=O)[O-]`, the Potency entry in assay [1], in assay [2], in [3], in assay [4], in assay [5] and in [6] was “inactive” each time.

Turning to `NC(=O)OCCCc1ccccc1`, the Potency entry in [1], in [5] and in assay [6] was “inactive” in each case. The Potency in assay [2] is 13.3 µM (active); in assay [3] it was 11.9 µM (active); in [4], 29.8 µM (active).

Turning to `CCOP(=O)(CN(CCO)CCO)OCC`, the Potency result in assay [1], in assay [2], in [3], in assay [4], in assay [5] and in assay [6] was “inactive” throughout.

`C#CCOC(=O)/C=C(C)/C=C/CC(C)CCCC(C)C` (configuration not stated): the Potency entry in [1], in [2], in assay [3], in assay [5] and in assay [6] was “inactive” throughout.

For the compound `COC(=O)[C@@H](N)CCCN/C(N)=N/[N+](=O)[O-]`, the Potency result in assay [1], in [2], in assay [3], in [4] and in assay [6] was “inactive” each time.

On to `O=C(CCl)NCO`, for which the Potency entry in assay [1], in [2], in [3], in assay [4] and in assay [6] was “inactive” throughout.

Take `CCCC(C)(COC(N)=O)COC(N)=O`: the Potency entry in assay [1], in assay [2], in assay [3], in [4], in [5] and in assay [6] was “inactive” in each case.

With `CN(C)CCc1c[nH]c2cccc(OP(=O)(O)O)c12`, the Potency result in assay [1], in assay [2], in assay [3], in [4], in assay [5] and in assay [6] was “inactive” throughout.

Consider `N[C@@H](Cc1ccc(Oc2cc(I)c(O)c(I)c2)c(I)c1)C(=O)O`, for which the Potency result in assay [1], in assay [2], in assay [3], in assay [4], in assay [5] and in assay [6] was “inactive” throughout.

`NCC1(CC(=O)O)CCCCC1`: the Potency entry in [1], in [2], in assay [3], in [4] and in [6] was “inactive” in each case.

Take `CCCCCCC1CCOC1=O` (configuration not stated): the Potency entry in assay [1], in assay [2], in assay [3], in [4], in assay [5] and in assay [6] was “inactive” in each case.

`ClCOCCl`: the Potency entry in assay [1], in assay [2], in assay [3], in assay [4], in [5] and in [6] was “inactive” in each case.

Consider `CC(C)N(Cc1ccccc1)C(=O)C(C)(C)C`, for which the Potency entry in assay [1], in assay [5], in assay [7], in assay [6] and in assay [10] was “inactive” each time. Also, the Potency was 61.1 µM (active) in assay [2] and 68.6 µM (active) in assay [3]. Also, the result in [8] and in [9] was inactive.

As to `CON(C)C(=O)Nc1ccc(Br)cc1`, the Potency entry in [1], in [2], in assay [3], in assay [4], in assay [5] and in assay [6] was “inactive” in each case.

On to `Nc1c(Cl)c(F)nc(OCC(=O)O)c1Cl`, for which the Potency entry in assay [1], in [2], in [4], in assay [5], in assay [6] and in assay [10] was “inactive” each time. For the same compound, the compound was called inactive in assay [9].

Regarding `CC(C)[N+](C)(CCC(C(N)=O)(c1ccccc1)c1ccccc1)C(C)C`, the Potency entry in assay [1], in assay [2], in assay [3], in assay [4], in [5] and in assay [6] was “inactive” in each case.

Consider `O=C(Cl)CCl`, for which the Potency result in assay [1], in assay [2], in assay [3], in assay [4], in assay [5] and in [6] was “inactive” throughout.

Consider `Cn1c(CCCC(=O)O)nc2cc(N(CCCl)CCCl)ccc21`, for which the Potency result in assay [1], in [5] and in assay [6] was “inactive” each time. In addition, the Potency is 26.6 µM (active) in assay [2] and 3.35 µM (active) in assay [3].

For the compound `CC(=NC#N)N(C)Cc1ccc(Cl)nc1`, the Potency entry in assay [1], in assay [2], in [3], in assay [4], in [5] and in [6] was “inactive” throughout.

As to `C/C(=N\NC(=O)Nc1cc(F)cc(F)c1)c1ncccc1C(=O)O`, the Potency result in assay [1], in [2], in assay [3], in assay [4], in assay [5] and in [6] was “inactive” in each case.

Consider `CCCCOC(C)=O`, for which the Potency entry in assay [1], in assay [2], in [3], in assay [4], in assay [5] and in assay [6] was “inactive” throughout.

On to `O=C(O)C(Br)(Br)Br`, for which the Potency result in assay [1], in [2], in [3], in assay [4], in assay [5] and in [6] was “inactive” each time.

For `CC1N=C(N)OC1c1ccccc1` (configuration not stated), the Potency result in assay [1], in [2], in [3], in assay [4], in [5] and in assay [6] was “inactive” each time.

Turning to `Cc1ccc(S(=O)(=O)N[C@@H](CCCCN)C(=O)CCl)cc1`, the Potency result in assay [1] was “inactive”. Besides, the Potency was 5.96 µM (active) in assay [2]; 10.6 µM (active) in assay [3]; 10.6 µM (active) in assay [4]; 21.3 µM (active) in [7]; 21.1 µM (active) in assay [6]; 23.7 µM (active) in assay [10]. Further, the outcome in [9] was inactive.

`CC1NCCOC1c1ccccc1` (configuration not stated): the Potency result in assay [1], in assay [3], in [4], in assay [5] and in assay [6] was “inactive” throughout.
